In ChEMBL document CHEMBL4513216, “Probing the Open Global Health Chemical Diversity Library for Multistage-Active Starting Points for Next-Generation Antimalarials” (ACS Infect Dis, 2020):
Out of some 69,000 compounds screened, about 8,600 (12%) showed an effect of 50% or more. The entries come from a sample that favours strong results as a whole.

The compounds below were run on Plasmodium berghei (assay: Screen against P. berghei liver stage (PbLuc), transformed with Luciferase, at 10uM). Conditions: tested at 10 uM.
Assay type: functional, HepG2

SMILES | INHIBITION [%]
CC(=O)N1CCC(c2ncc3c(n2)CCN(C(=O)c2ccccc2)C3)C1 (stereo unspecified) | 1.5
CCN(CC)c1ncc(CNC2CCc3ncnn3C2)s1 (stereo unspecified) | -17.9
O=C(Cc1ccc2c(c1)CCCC2)Nc1cccnc1N1CCSCC1 | 53.5
CN1CCO[C@@H]2CN(S(=O)(=O)c3ccc(F)cc3)CC[C@@H]2C1 | 16.9
Cc1cccc(C)c1NC(=O)NCC1CCCN(C2CCOCC2)C1 (stereo unspecified) | -15
COc1c(CNCc2ccnc(N3CCCCC3)c2)c(C)nn1C | 87.3
COCCN1CCN(C(C)C(=O)Nc2ccnn2C(C)C)CC1 (stereo unspecified) | 11.8
CC(C)Oc1ncccc1CNC(=O)N1CCSCC1 | 9.14
OC1CN(Cc2ccccc2)CCN(c2ccncc2)C1 (stereo unspecified) | 57.6
c1cncc(-c2noc(C3CN(Cc4cccs4)C3)n2)c1 | 22.2
CN(C)C(=O)N1CCC2(CC1)CNc1ccc(F)cc12 | 49.1
CCC(C)N(Cc1cccnc1)Cc1cc2c(cc1OC)OCO2 (stereo unspecified) | -19.8
Cc1ncc(CN2CCC(c3ccnn3C)CC2)n1-c1ccccc1 | 77.2
CC(=O)NCCC(=O)Nc1sccc1C(=O)C(C)(C)C | 48.9
CCOc1ccc2nc(CN3CCOC(CN)C3)ccc2c1 (stereo unspecified) | 24.8
Cc1nc(C(=O)N2CCCN(Cc3cnn(C)c3)CC2)ccc1C#N | 15.1
Cc1cc(C)n(NC(=O)c2ccccc2F)c(=O)c1 | 47.1
c1cc(CNCc2ccnc(N3CCCCC3)c2)c2c(c1)OCCCO2 | 70.1
Cc1cc(C)c(C(=O)N2CCC3(CCCNC3)C2)cc1C (stereo unspecified) | -35.8

SMILES | INHIBITION [%]
Cc1cc(CN2C[C@@H]3COC[C@]3(CNC(=O)c3ccsc3)C2)no1 | -2.25
Cn1ccnc1CN1CCc2ncnc(N3CCCC(C#N)C3)c2CC1 (stereo unspecified) | 11.3
Cn1ccnc1C(=O)N1CCOC(Cc2ccccc2Cl)C1 (stereo unspecified) | 41.2
CSc1nnc(CC2CCN(C(=O)COc3cccnc3)CC2)n1C | 73
Cc1cnn(CC2CCCCN2C(=O)c2ccc3c(c2)COC3)c1 (stereo unspecified) | -18
CC(C)Cc1cc(C(=O)N2CCC(Cc3cnn(C)c3)C2)cc(O)n1 (stereo unspecified) | 26.6
COc1ccc(C(C)N(C)Cc2nc3c(cnn3C)c(=O)[nH]2)cc1 (stereo unspecified) | 0.7
COc1cccc(S(=O)(=O)NC(=O)COC2CCCCC2)c1 | 1.78
O=C(NCc1cncc2c1CCN(C1CCOCC1)C2)c1ccno1 | 34.5
CC(C)NC(=O)CC(C)NCc1cc(Cl)ccc1F (stereo unspecified) | 27.6
COc1ccccc1CC(=O)N1CCC(OCc2cccnc2)CC1 | -37.2
N#Cc1cc(F)c(NCCc2ccc(S(N)(=O)=O)cc2)c(F)c1 | 37.8
CCCc1nnsc1C(=O)N1CCN(CC(O)c2ccco2)CC1 (stereo unspecified) | 7.85
CCN(Cc1ccc(Cl)c(Cl)c1)C(=O)CCn1cncn1 | 19.3
Cc1ccc2c(c1)c(CNC(C)Cn1nc(C)cc1C)nn2C (stereo unspecified) | 10.9
Cc1ccccc1C(C)N(C)Cc1nc2c(cnn2C)c(=O)[nH]1 (stereo unspecified) | 26.45
CC(C)CS(=O)(=O)N1C[C@@H]2C[C@H](C(=O)N(C)C)[C@H](C1)O2 | 37.5
CC(OCC1CC1)C(=O)N1CCCN(Cc2cscn2)CC1 (stereo unspecified) | 11.67
Cc1cc(NC(=O)CN2CCCC(Cn3nc(C)nc3C)C2)n(C)n1 (stereo unspecified) | -22.15

SMILES | INHIBITION [%]
CCCSCC(=O)Nc1ncn(CC(=O)NCc2ccccc2)n1 | 12.2
CCCN1C[C@@H]2CC[C@H]1CN(c1nnc(C(C)C)s1)C2 | -11.9
O=C1[C@@H]2CN(Cc3cc4ccccc4o3)C[C@]2(C(=O)O)CN1CC1CC1 | 79.8
O=C1COC2(CCN(Cc3cccs3)CC2)CN1c1cccnc1 | 10.7
CCSCCC(=O)NS(=O)(=O)c1ccc2c(c1)OCCO2 | 41.9
Cc1ccc(-c2cc(C(=O)NCCC3=CCCCC3)[nH]n2)o1 | 49.9
Cc1nn(CC(C)C)c(C)c1CC(=O)N1CCCC(NS(C)(=O)=O)C1 (stereo unspecified) | 17.1
c1coc(-c2noc(CN3CCCC3Cn3cncn3)n2)c1 (stereo unspecified) | 31.8
CC(O)CN1CCN(C(=O)c2ccn(-c3ccccc3Cl)n2)CC1 (stereo unspecified) | -12.2
Cc1nc(N2CC[C@@H](NC(=O)c3cnccn3)[C@H](O)C2)c2ccsc2n1 | 85.1
Cc1cnc(N)c(C(=O)C2CCN(C(=O)c3cnc(C)nc3C)CC2)c1 | -2.11
CC(=O)N1CCCN(c2cc(C3CN(C)CCO3)nc(C)n2)CC1 (stereo unspecified) | 36.4
COCCC1(CNC(=O)Nc2ccc(-n3nccn3)cc2)CCC1 | -23.3
O=C(c1cnc(Nc2ccccc2)nc1)N1CCS(=O)(=O)CC1 | 27.4
CC(=O)N1CCC2(CC1)CN(C)C(=O)C[C@H]2C(F)(F)F | 2.79
COCCNC(=O)C1CN(Cc2cccc(C)n2)Cc2ccnn2C1 (stereo unspecified) | 7.77
COCCCNC(=O)c1cc(-c2cnc(N3CCOCC3)nc2)cn1C | 38.1
Cn1cncc1CN1CCCC1c1cncc(Oc2ccc(F)cc2)n1 (stereo unspecified) | 67.7
